Data on seven compounds can be found in PubChem BioAssay (EPA / NIEHS).

Test [1] is described as follows: ATG_CRE_CIS: Attagene CIS-FACTORIAL HepG2 Assay for human cAMP Responsive Element (CRE) binding protein 3 (AID 2282926). Particulars: HepG2 CRE cis-reporter, Attagene multiplexed mRNA; actives raise or lower the signal. The essentials:
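Multiplexed transcription-unit reporters transfected into HepG2; 24 h dosing; RT-PCR/capillary electrophoresis fluorescence read-out; bidirectional fit vs DMSO.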

In test [2] the target is CCAAT/enhancer-binding protein beta (Homo sapiens) (UniProt P17676). The test is described as follows: ATG_C_EBP_CIS: Attagene CIS-FACTORIAL HepG2 Assay for human CCAAT/Enhancer Binding Protein (C/EBP) beta (AID 2282927). Particulars: HepG2 Attagene cis-factorial transcription factor reporter; actives raise or lower the signal. The method, boiled down:
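Transiently transfected HepG2 (MRTU library, endogenous TF-driven promoters); 24 h dosing; total RNA → oligo(dT) RT → PCR → 6-FAM primer extension → HpaI digest → CE; fit bidirectionally vs DMSO.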

Test [3] can be described thus: ATG_CMV_CIS: Attagene CIS-FACTORIAL HepG2 Assay for human CMV (Internal Marker) (AID 2282928).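 Further: endpoint acts as a background internal control marker rather than a target.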 Particulars: HepG2 CMV promoter reporter, transcription factor profiling; actives raise or lower the signal. The method, boiled down:
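Cell system: HepG2, transiently transfected multiple reporter units under cis promoters. Exposure: 24 h. Detection: RT-PCR, FAM labeling, HpaI digestion, capillary electrophoresis. Analysis: bidirectional, DMSO baseline.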

Test [4] in a line: ATG_DR4_LXR_CIS: Attagene CIS-FACTORIAL HepG2 Assay for human Liver X Receptor (LXR), DR4 submotif (AID 2282929). Particulars: HepG2 Attagene DR4 cis-reporter, mRNA transcription; actives raise or lower the signal. The method, boiled down:
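Endogenous factor activity at a DR4 cis-element is read as reporter mRNA in transiently transfected HepG2 cells. Exposure lasts 24 h; transcripts are amplified, fluorescently labelled and sized by capillary electrophoresis, with DMSO as baseline.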

The target in test [5] is Aryl hydrocarbon receptor (Homo sapiens) (UniProt P35869). The test is described as follows: ATG_Ahr_CIS: Attagene CIS-FACTORIAL HepG2 Assay for human Aryl Hydrocarbon Receptor (Ahr) (AID 2282930). Particulars: HepG2 AhR cis-factorial reporter transcription; actives raise or lower the signal. The essentials: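 Read-out: reporter mRNA quantified by RT-PCR with fluorescent primer extension and capillary electrophoresis. Human HepG2 liver cells carried transfected cis-promoter reporter units and were exposed to chemical for 24 h; gain or loss fitted relative to DMSO.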

Test [6] in a line: ATG_AP_1_CIS: Attagene CIS-FACTORIAL HepG2 Assay for human Activator Protein 1 (AP-1) (AID 2282931). Particulars: HepG2 Attagene cis-factorial AP-1 reporter mRNA; actives raise or lower the signal. The essentials: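 Fluorescence of labelled PCR fragments separated by capillary electrophoresis gives reporter mRNA levels. HepG2 with transfected cis-regulated reporter units, 24 h exposure; DMSO serves as baseline for bidirectional curve fits.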

Test [7] is described as follows: ATG_AP_2_CIS: Attagene CIS-FACTORIAL HepG2 Assay for human Activator Protein 2 (AP-2) (AID 2282932). Particulars: HepG2 AP-2 cis-reporter, Attagene transcription factor profiling; actives raise or lower the signal. The method, boiled down: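 Multiplexed mRNA reporter assay in HepG2: cis-regulated units report endogenous factor activity after 24 h treatment. Fluorescence from capillary electrophoresis of RT-PCR products gives the signal, with DMSO as baseline.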

Test [8] is described as follows: ATG_BRE_CIS: Attagene CIS-FACTORIAL HepG2 Assay for human Bone Morphogenetic Protein (BMP) Response Element (BRE) (AID 2282933). Particulars: HepG2 BMP response element reporter, Attagene transcription factor profiling; actives raise or lower the signal. The method, boiled down: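 Endogenous transcription factor activity read in transiently transfected HepG2 cells after 24 h chemical exposure. Bidirectional curve fitting against DMSO; readout is reporter transcript level by RT-PCR with capillary electrophoresis of labelled products.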

Test [9] has as its target Retinoic acid receptor alpha (Homo sapiens) (UniProt P10276). The test is described as follows: ATG_DR5_RAR_CIS: Attagene CIS-FACTORIAL HepG2 Assay for human Retinoic Acid Receptor Alpha (RARE), DR5 submotif (AID 2282934). Particulars: HepG2 Attagene cis-factorial RARE DR5 reporter, mRNA; actives raise or lower the signal. The essentials:
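Read-out: DR5-driven reporter transcript measured by RT-PCR, 6-FAM primer extension, HpaI digest and capillary electrophoresis. Human HepG2 liver cells carry transiently transfected cis-element reporter constructs; dosing lasts 24 h. Gain or loss of signal fitted against DMSO baseline.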

In test [10] the target is Transcription factor E2F1 (Homo sapiens) (UniProt Q01094). The test is described as follows: ATG_E2F_CIS: Attagene CIS-FACTORIAL HepG2 Assay for human E2F Transcription Factor 1 (AID 2282935). Particulars: HepG2 Attagene cis-reporter, E2F reporter RNA transcripts; actives raise or lower the signal. The essentials:
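Measures reporter transcript levels via RT-PCR with capillary electrophoresis detection in HepG2 cells harboring cis-regulated reporter units; 24 h post-dose; bidirectional curve fitting with DMSO as baseline.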

Test [11] is described as follows: ATG_E_Box_CIS: Attagene CIS-FACTORIAL HepG2 Assay for human Enhancer Box (E-box) (AID 2282936). Particulars: HepG2 E-box cis-reporter transcription, actives raise or lower the signal. The essentials: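 First, HepG2 cells receive multiple cis-regulated reporter constructs by transient transfection. Next, chemicals are applied for 24 h. Finally, reporter mRNA is quantified via RT-PCR and capillary electrophoresis, with DMSO as baseline.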

The nature of test [12]: ATG_M_61_CIS: Attagene CIS-FACTORIAL HepG2 Assay for M61 Transcription Factor (Internal Marker) (AID 2282937). Particulars: HepG2 Attagene CIS-FACTORIAL M61 internal marker reporter; actives raise or lower the signal. The method, boiled down: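 This endpoint serves as an internal background control within a multiplexed HepG2 cis-reporter panel. Cells are exposed for 24 h; reporter mRNA is amplified, fluorescently labelled and sized by capillary electrophoresis, with DMSO as negative control.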

Test [13] can be described thus: ATG_EGR_CIS: Attagene CIS-FACTORIAL HepG2 Assay for human Early Growth Response 1 (EGR1) (AID 2282938). Particulars: HepG2 Attagene CIS-FACTORIAL EGR reporter mRNA; actives raise or lower the signal. The method, boiled down:
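HepG2, transient MRTU transfection (cis promoters), 24 h compound. RNA → RT (oligo-dT) → PCR → 6-FAM labelling → HpaI cut → CE fluorescence. Bidirectional fit, DMSO baseline.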

The nature of test [14]: ATG_M_19_CIS: Attagene CIS-FACTORIAL HepG2 Assay for M19 Transcription Factor (Internal Marker) (AID 2282939). Particulars: HepG2 Attagene CIS-FACTORIAL M19 internal marker reporter; actives raise or lower the signal. The essentials:
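Internal marker readout, fitted in both directions against DMSO, from HepG2 cells carrying transfected cis-element reporter constructs; RT-PCR and capillary electrophoresis of reporter mRNA after 24 h exposure.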

Test [15] in a line: ATG_ERE_CIS: Attagene CIS-FACTORIAL HepG2 Assay for Estrogen Response Element (ERE) (AID 2282940). Particulars: HepG2 ERE cis-reporter, Attagene RNA transcript; actives raise or lower the signal. The essentials:
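After 24 h compound treatment, RNA from transfected HepG2 cells was reverse-transcribed, reporter cDNA PCR-amplified, FAM-labelled, HpaI-cut and resolved by capillary electrophoresis. ERE-driven cis reporter transcripts reflect endogenous factors; gain or loss scored against DMSO.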

The nature of test [16]: ATG_Ets_CIS: Attagene CIS-FACTORIAL HepG2 Assay for human Erythroblast Transformation Specific (ETS) (AID 2282941). Particulars: HepG2 ETS cis-reporter transcription, actives raise or lower the signal. The method, boiled down: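 After transient cis-reporter transfection, HepG2 cells receive test chemical for 24 h. Reporter mRNA levels, measured by RT-PCR and capillary electrophoresis fluorescence, are analysed bidirectionally relative to the DMSO baseline.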

The target in test [17] is Hepatocyte nuclear factor 3-beta (Homo sapiens) (UniProt Q9Y261). As to the kind of experiment: ATG_FoxA2_CIS: Attagene CIS-FACTORIAL HepG2 Assay for human Forkhead box A2 (FOXA2) (AID 2282942). Particulars: HepG2 cis-reporter transcription factor activity, 24 h; actives raise or lower the signal. The method, boiled down:
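Cells: HepG2, transient multiplex reporter transfection. Exposure 24 h. Detection: reporter-specific RT-PCR, fluorescent labelling, restriction digest, capillary electrophoresis. Analysis: bidirectional curve fit, DMSO as negative control.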

Test [18] can be described thus: ATG_FoxO_CIS: Attagene CIS-FACTORIAL HepG2 Assay for human Forkhead box O (FoxO) (AID 2282943). Particulars: HepG2 Attagene cis-reporter, FoxO element, mRNA; actives raise or lower the signal. The essentials: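 Read-out: fluorescence of 6-FAM-labelled reporter cDNA fragments resolved by capillary electrophoresis. Transiently transfected HepG2 cells were dosed for 24 h; activity fitted in both directions relative to DMSO controls.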

Test [19] is described as follows: ATG_GATA_CIS: Attagene CIS-FACTORIAL HepG2 Assay for human GATA Binding Protein (AID 2282944). Particulars: HepG2 GATA cis-element reporter, Attagene multiplex mRNA; actives raise or lower the signal. The essentials: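 Reporter transcripts from a GATA cis-regulated unit, among multiplexed reporters in transfected HepG2 cells, were measured by RT-PCR with capillary electrophoresis after 24 h dosing. Induction or loss scored relative to DMSO.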

Test [20] can be described thus: ATG_GLI_CIS: Attagene CIS-FACTORIAL HepG2 Assay for human Zinc Finger Protein GLI1 (AID 2282945). Particulars: HepG2, Attagene cis-factorial reporter mRNA, GLI element; actives raise or lower the signal. The method, boiled down: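 Transiently transfected HepG2 cells report endogenous transcription factor activity via cis-element-driven reporter units. After 24 h compound exposure, reporter mRNA was measured by RT-PCR with capillary electrophoresis; bidirectional fitting against DMSO baseline.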

Calls of active or inactive are those of the source. How the source made its calls: active means hit-call score of the fitted dose curve at least 0.9, where 1 is the maximum; inactive means score below 0.9.

Chain of Retinoic acid receptor alpha (Homo sapiens) (P10276 whole entry, looked up): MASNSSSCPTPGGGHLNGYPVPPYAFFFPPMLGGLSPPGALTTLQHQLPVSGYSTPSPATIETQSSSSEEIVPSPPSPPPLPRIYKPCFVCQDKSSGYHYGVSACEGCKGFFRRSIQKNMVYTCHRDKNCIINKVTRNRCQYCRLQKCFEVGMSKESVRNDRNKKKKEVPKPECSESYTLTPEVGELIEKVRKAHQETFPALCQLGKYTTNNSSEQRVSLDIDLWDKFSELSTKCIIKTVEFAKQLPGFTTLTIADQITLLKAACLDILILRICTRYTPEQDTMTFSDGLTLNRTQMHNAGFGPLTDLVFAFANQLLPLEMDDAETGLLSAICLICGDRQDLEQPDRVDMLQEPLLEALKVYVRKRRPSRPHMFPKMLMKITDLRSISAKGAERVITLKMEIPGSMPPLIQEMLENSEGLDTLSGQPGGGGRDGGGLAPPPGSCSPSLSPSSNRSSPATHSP
Chain of Transcription factor E2F1 (Homo sapiens) (Q01094 whole entry, looked up): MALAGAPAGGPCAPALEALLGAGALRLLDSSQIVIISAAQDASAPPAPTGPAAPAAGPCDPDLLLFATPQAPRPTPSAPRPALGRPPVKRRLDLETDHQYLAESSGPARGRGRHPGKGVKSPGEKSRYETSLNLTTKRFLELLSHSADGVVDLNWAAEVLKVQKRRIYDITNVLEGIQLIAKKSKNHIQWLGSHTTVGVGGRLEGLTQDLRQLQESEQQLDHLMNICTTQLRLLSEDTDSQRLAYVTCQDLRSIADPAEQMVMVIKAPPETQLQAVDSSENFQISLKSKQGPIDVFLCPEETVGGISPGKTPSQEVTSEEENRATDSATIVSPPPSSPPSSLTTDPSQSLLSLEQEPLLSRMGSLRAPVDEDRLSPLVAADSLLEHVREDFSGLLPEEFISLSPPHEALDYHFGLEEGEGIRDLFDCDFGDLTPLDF
Chain of CCAAT/enhancer-binding protein beta (Homo sapiens) (P17676 whole entry, looked up): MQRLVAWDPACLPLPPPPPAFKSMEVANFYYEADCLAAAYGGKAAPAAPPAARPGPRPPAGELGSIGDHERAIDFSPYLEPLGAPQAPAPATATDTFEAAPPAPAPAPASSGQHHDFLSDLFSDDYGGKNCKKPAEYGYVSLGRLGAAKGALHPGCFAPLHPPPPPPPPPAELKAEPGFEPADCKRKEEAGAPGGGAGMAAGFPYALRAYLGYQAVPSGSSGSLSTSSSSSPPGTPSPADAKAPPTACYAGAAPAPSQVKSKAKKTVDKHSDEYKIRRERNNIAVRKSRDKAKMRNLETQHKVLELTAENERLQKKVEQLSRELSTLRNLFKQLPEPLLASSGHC
Chain of Aryl hydrocarbon receptor (Homo sapiens) (P35869 whole entry, looked up): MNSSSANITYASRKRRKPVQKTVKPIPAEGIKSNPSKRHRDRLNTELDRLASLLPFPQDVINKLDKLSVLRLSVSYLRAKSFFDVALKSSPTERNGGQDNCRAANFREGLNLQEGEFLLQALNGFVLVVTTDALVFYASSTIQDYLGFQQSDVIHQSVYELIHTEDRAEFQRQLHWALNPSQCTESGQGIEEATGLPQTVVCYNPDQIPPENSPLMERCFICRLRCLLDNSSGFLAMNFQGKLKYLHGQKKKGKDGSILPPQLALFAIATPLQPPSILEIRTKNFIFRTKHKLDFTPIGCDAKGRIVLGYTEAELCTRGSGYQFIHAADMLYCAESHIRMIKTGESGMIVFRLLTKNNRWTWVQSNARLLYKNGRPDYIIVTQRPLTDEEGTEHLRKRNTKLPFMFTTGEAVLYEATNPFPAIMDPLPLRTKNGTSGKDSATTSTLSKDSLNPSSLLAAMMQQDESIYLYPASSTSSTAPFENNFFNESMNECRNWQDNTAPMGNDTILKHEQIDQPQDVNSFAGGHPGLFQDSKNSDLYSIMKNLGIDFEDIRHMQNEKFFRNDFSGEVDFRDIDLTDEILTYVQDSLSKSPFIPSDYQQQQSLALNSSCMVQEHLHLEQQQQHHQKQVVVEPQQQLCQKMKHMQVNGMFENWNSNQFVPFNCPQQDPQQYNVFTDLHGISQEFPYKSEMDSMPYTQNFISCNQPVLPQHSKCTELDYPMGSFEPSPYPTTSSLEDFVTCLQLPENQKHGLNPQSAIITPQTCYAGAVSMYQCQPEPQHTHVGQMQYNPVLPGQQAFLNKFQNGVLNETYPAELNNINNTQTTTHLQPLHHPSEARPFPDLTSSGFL
Chain of Hepatocyte nuclear factor 3-beta (Homo sapiens) (Q9Y261 whole entry, looked up): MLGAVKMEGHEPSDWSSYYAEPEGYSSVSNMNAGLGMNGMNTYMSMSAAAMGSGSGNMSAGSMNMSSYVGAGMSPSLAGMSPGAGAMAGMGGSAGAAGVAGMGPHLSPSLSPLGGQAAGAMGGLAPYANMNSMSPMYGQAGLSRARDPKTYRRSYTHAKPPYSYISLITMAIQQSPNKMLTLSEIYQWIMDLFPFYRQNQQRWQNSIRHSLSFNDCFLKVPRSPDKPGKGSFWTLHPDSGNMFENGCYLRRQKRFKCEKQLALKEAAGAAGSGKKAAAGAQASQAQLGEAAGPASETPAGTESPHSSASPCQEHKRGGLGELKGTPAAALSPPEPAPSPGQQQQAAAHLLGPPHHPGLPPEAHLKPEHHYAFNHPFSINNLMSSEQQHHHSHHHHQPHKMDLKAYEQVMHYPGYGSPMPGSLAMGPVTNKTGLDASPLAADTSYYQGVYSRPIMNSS

With `COC(N)=O`, the result in test [1], in test [2], in test [3], in test [4], in [5] and in test [6] was inactive. The compound was called inactive in test [7], in test [8], in [9], in [10], in test [11] and in test [12]. The result in [13], in test [14], in [15], in [16], in test [17] and in test [18] was inactive. Moreover, the outcome in test [19] and in test [20] was inactive.
For `CC(C)CBr`, the result in [1], in test [2], in test [3], in test [4], in test [5] and in [6] was inactive. Also, the compound was called inactive in test [7], in [8], in [9], in [10], in [11] and in test [12]. Also, the call in test [13], in test [14], in test [15], in test [16], in test [17] and in test [18] was inactive. Besides, the compound was called inactive in test [19] and in test [20].
Turning to `Nc1ccc([N+](=O)[O-])cc1Cl`, the result in test [1], in test [2], in [3], in [4], in [5] and in test [6] was inactive. Also, the compound was classed as inactive in test [7], in [8], in test [9], in [10], in test [11] and in [12]. The result in test [13], in [14], in test [15], in [16], in [17] and in test [18] was inactive. The call in test [19] and in test [20] was inactive.
In the case of `NC(=O)C(F)(F)C(F)(F)F`, the compound was classed as inactive in test [1], in test [2], in test [3], in [4], in test [5] and in test [6]. Moreover, the call in [7], in [8], in [9], in test [10], in test [11] and in test [12] was inactive. Also, the compound was classed as inactive in [13], in test [14], in [15], in test [16], in [17] and in [18]. Besides, the result in test [19] and in test [20] was inactive.
For the compound `[N-]=[N+]=[N-]`, the call in [1], in test [2], in [3], in test [4], in [6] and in [7] was inactive. The outcome in [8], in [10], in test [11], in test [12], in test [13] and in test [14] was inactive. For the same compound, the call in [15], in [16], in test [17], in [18], in test [19] and in [20] was inactive.
As for `Cc1cccc(N)c1`, the call in test [1], in test [2], in test [3], in [4], in test [5] and in test [6] was inactive. For the same compound, the call in test [7], in test [10], in test [11], in test [12], in test [13] and in test [14] was inactive. Also, the compound was called inactive in test [15], in test [16], in test [17], in test [18], in test [19] and in test [20].
What is called AC50 is the concentration at which the activity in the assay is half-maximal. Regarding `C=CC(=O)OCC(F)(F)C(F)F`, the compound was classed as inactive in test [1], in test [2], in test [5], in test [6], in [7] and in [9]. Further, the outcome in test [10], in test [11], in test [13], in test [14], in test [15] and in test [16] was inactive. Moreover, the outcome in test [17], in test [18], in [19] and in [20] was inactive. In addition, the AC50 in [3] was 150 µM (active); in test [4] it was 67 µM (active).
